# Assay outcomes from PubChem BioAssay.
# IDE cell activ: boosts human insulin-degrading enzyme activity in HEK cells; FAbeta-B cleavage, fluorescence polarization; 0% vehicle, 100% cell-free pure enzyme wells; AID 493087; 340,000 compounds, 0.073% hits; activation, % at 5.96 µM;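 active = activation above the mean of all tested compounds plus 3 SD, set per screening campaign, cut at about 17% in these data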
# CRFBP-R2 agonist: agonists of human CRF-binding protein/CRF-R2 receptor complex; HEK293 CRF-R2/CRF-BP, calcium dye fluorescence (FLIPR); percent of saturating CRF peptide response; activation, % at 13.2 µM; 350,000 compounds, 0.46% hits;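 active = activation of at least 50%, plus an integration ratio under a set limit after plate pattern correction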;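 note: plate controls were neutral control wells without compound for no effect and CRF at EC100 for full effect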
# IDE cell inh: cellular human IDE inhibition | HEK cells, FAbetaB cleavage, fluorescence polarization | 320,000 compounds, 0.41% hits | inhibition, % at 5.59 µM | P14735;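 active = percent inhibition above the average of all tested compounds plus 3 SD, set per screening campaign, cut at about 16% in these data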;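 note: IDE supplied by intact live HEK cells; FP after avidin binding of uncleaved biotin substrate so inhibition keeps polarization high; 0% = DMSO wells and 100% = 60 µM reference IDE inhibitor Ii1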
# Myeloid diff 2: myeloid differentiation induction | ER-HoxA9 myeloid progenitors, lysozyme-GFP differentiation, flow cytometry | calls only at 10 µM | 360,000 compounds, 1% hits | AID 624256;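 active = normalized GFP-positive differentiation at or above the plate's own cutoff, the solvent-only control mean plus 3 SD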;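 note: cells exposed to compound for four days before flow analysis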
# CRFR2-BP antag: antagonists of CRF-binding protein/CRF-R2 receptor complex; HEK293 CRF-R2/CRF-BP, CRF-induced calcium fluorescence; inhibition, % at 11.8 µM; 350,000 compounds, 0.59% hits;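 active = inhibition of the ligand-induced calcium signal above about 50% at the single tested concentration, limit read from the data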
# TPT1 inhibitor: C. albicans TPT1 enzyme inhibition. recombinant caTPT1, FP RNA substrate dephosphorylation. inhibition, % at 5 µM. 300,000 compounds, 0.81% hits. AID 1962;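 active = inhibition above the mean of all tested compounds plus 3 SD, set per screening campaign, cut at about 24% in these data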;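 note: plate controls were DMSO alone for no effect and ferristatin control at 100 nM for full effect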
# * marks the source's active call; other numbers are inactive results; i = inactive; ? = inconclusive; . = not tested or not shown; + = active, no number. The list is not random: actives were taken first. Their share in the collection is about 2.6%.
SMILES,IDE cell activ,CRFBP-R2 agonist,IDE cell inh,Myeloid diff 2,CRFR2-BP antag,TPT1 inhibitor
O=C(Nc1cccc(Cl)c1)c1cc(N=Nc2ccc([N+](=O)[O-])cc2Cl)ccc1O,5.2,30.7,-2.7,i,69.1*,0.5
O=c1c2c(-c3ccccc3)csc2nc2c3ccccc3c(NCCN3CCOCC3)nn12,18.5*,1.1,.,.,-15.9,.
CC(Sc1nnc2ccccn12)C(=O)Nc1ncc(Cl)cc1Cl (centres undefined),10.1,13.0,6.3,i,21.4,0.0
CCN(c1ccccc1)S(=O)(=O)c1ccc(Cl)c(NC(=O)Nc2ccc(Cl)cc2C#N)c1,2.6,-0.1,0.1,i,71.2*,0.3
Cc1nn(-c2ccccc2)c(N)c1Sc1cccc([N+](=O)[O-])c1,0.2,1.1,5.2,i,20.7,-6.7
CCc1nnc(NS(=O)(=O)c2ccc(N=Cc3c(C)[nH]n(-c4ccc(Cl)cc4)c3=O)cc2)s1,5.8,2.3,9.0,i,32.6,-2.7
COc1ccc(C2CC(c3ccccc3F)=NN2c2ccc(S(N)(=O)=O)cc2)cc1 (centres undefined),3.0,-1.0,.,i,0.1,.
CCOC(=O)c1sc(NC(=O)c2cccc(S(=O)(=O)N3CCN(C)CC3)c2)cc1C,0.4,-2.1,-3.1,i,66.9*,0.7
Cc1ccc2c(c1)[nH]c1c(N3CCN(Cc4ccccc4)CC3)ncnc12,-15.0,-0.7,13.2,i,-18.7,-1.0
Cc1ccc(-c2cc(C(=O)NCc3ccccn3)c3ccccc3n2)cc1C,4.4,-3.3,3.2,i,110.9*,3.8
CCCC(=NCC(=O)O)C1=C(O)C(C(=O)OC)C(C)(C)CC1=O (centres undefined),2.2,7.0,-4.8,i,61.2*,0.4
C[C@H](CO)N1C[C@H](C)[C@@H](CN(C)C(=O)NC2CCCCC2)Oc2ccc(NS(=O)(=O)c3cccs3)cc2C1=O,1.4,-0.9,-0.4,i,-4.5,.
COCCN1CC(=O)N2C(c3cccc(C)c3)c3[nH]c4ccccc4c3C[C@H]2C1=O (some centres undefined),1.6,12.9,-0.1,i,-23.7,-1.7
Cc1ccc(-c2csc(NC(=O)c3ccccc3F)c2C(=O)O)cc1,-2.6,0.1,-0.6,i,44.8,3.1
CC1CC(C)CN(c2ncc3c(n2)CC(c2ccccc2Cl)CC3=O)C1 (centres undefined),5.0,0.0,-1.0,i,-2.8,1.6
CCCCCCCOC(=O)C[N+](C)(C)CCOC1CC2CCC1(C)C2(C)C (centres undefined),14.6,111.5*,.,i,-158.2,.
Cn1c(=O)n(Cc2ccccc2Cl)c2ccccc21,4.7,0.0,-0.9,i,52.5*,0.4
c1ccc2c(c1)[nH]c1c(N3CCC4(CC3)OCCO4)ncnc12,-4.2,-0.1,-0.9,i,9.1,-2.3
O=C(N/N=C/C(Br)=C/c1ccccc1)c1cc(-c2ccco2)[nH]n1,2.2,-1.1,-2.6,+,-21.2,2.6
CN1CCN(S(=O)(=O)c2cccc(C(=O)NCc3ccccc3Cl)c2)CC1,1.8,-0.9,-3.5,i,9.9,-2.5
CCCCC/C=C\C/C=C\C/C=C\CCCCC(=O)O,4.9,1.9,0.2,+,-2.7,7.9
COc1ccc(S(=O)(=O)N(C)CC(=O)NC2CCCCC2)cc1OC,4.5,-0.3,-0.9,i,51.4*,-3.0
CN1C(=O)N(S(=O)(=O)c2ccc(F)c(F)c2F)C(=O)C1(C)C,0.5,-0.9,-2.5,+,6.9,-1.9
O=C(CCc1nnc2ccc(NCc3ccco3)nn12)N1CCN(c2ccccc2F)CC1,5.4,1.7,-1.7,?,52.1*,3.0
N/C(Cc1nc2ccccc2s1)=N\O,-3.5,-0.8,-0.1,+,-4.5,13.2
SMILES,IDE cell activ,CRFBP-R2 agonist,IDE cell inh,Myeloid diff 2,CRFR2-BP antag,TPT1 inhibitor
O=C(Nc1ccc(Cl)cc1)Nc1ccc2c(c1)N1CCN=C1S2,-2.2,8.1,-1.7,+,-22.9,0.1
Cc1ccc(C)c(N2C(=O)c3cc(N4CCOCC4)c([N+](=O)[O-])cc3C2=O)c1,4.0,-2.2,6.3,i,-5.5,-1.2
COc1ccc(C2CC(c3ccccc3C(F)(F)F)=NN2c2ccc(S(N)(=O)=O)cc2)cc1 (centres undefined),3.7,5.3,.,i,58.8*,.
CN(CC(=O)Nc1ccccc1C(F)(F)F)C(=O)c1cc([N+](=O)[O-])ccc1N1CCOCC1,3.8,0.4,6.8,i,22.9,-2.3
NNC(=O)c1ccc(Oc2cc(Cl)cc(Cl)c2)o1,4.1,-1.4,7.6,+,1.9,-1.6
C=CCNC(=S)NNC(=O)c1cccn(Cc2ccc(Cl)cc2Cl)c1=O,-2.2,17.7,-3.4,i,-61.1,0.6
NC(=O)c1nsc(C(=O)N(CC(=O)NC2CCCC2)Cc2ccc3c(c2)OCO3)c1N,1.7,-0.3,-2.4,i,-0.5,0.1
COC(=O)c1c(N)n(-c2ccc(NC(C)=O)cc2)c2nc3ccccc3nc12,-1.0,0.6,5.7,+,12.2,22.0
O=C(NCc1ccco1)C(c1ccncc1)N(C(=O)Cn1nnc2ccccc21)c1ccccc1F (centres undefined),2.4,0.4,5.1,i,-12.4,-2.1
CN(Cc1ccccc1C(F)(F)F)C(=O)C1CCC(=O)N(CC2CCCCC2)C1 (centres undefined),.,-0.7,.,i,-0.3,.
CC1C(=O)NN=C1C(=O)N/N=C\C(Br)=C\c1ccccc1 (centres undefined),3.1,-2.6,.,+,0.0,.
O=C(NCC1CCCO1)C1CCCN1C(=O)NC1CCCCC1 (centres undefined),3.4,-3.7,0.2,i,52.7*,-0.1
Oc1ccc(O)c(Cc2nc3ccccc3s2)c1,-1.5,-0.5,6.6,i,53.2*,-0.9
Cn1cccc1Cc1nnc(SCC(=O)N2CCN(c3ccccc3)CC2)n1-c1ccc(F)cc1,2.2,-2.2,4.8,i,51.5*,0.0
CCOc1ccc(Cl)cc1S(=O)(=O)n1nnc2ccccc21,5.2,3.0,-6.5,i,107.4*,-0.2
CCN=C1S/C(=C/c2ccc(-c3ccc(F)cc3)o2)C(=O)N1CC,-0.5,0.5,-2.5,i,-0.5,2.9
Cc1ccc(NC(=O)COC(=O)CN2C(=O)NC3(CCCC3)C2=O)cc1S(=O)(=O)N(C)C,-1.5,2.0,3.8,i,61.1*,-0.1
COc1ccc(N2CCN(C(=O)C(=O)c3cn(CC(=O)N4CCCC4)c4ccccc34)CC2)cc1,.,-0.8,.,i,-8.0,.
CO/N=C\CC(=O)Nc1ccc(Cl)cc1Cl,5.3,0.4,-1.9,+,-7.2,0.9
O=C(O)c1cc(O)ccc1N=Nc1ccccc1,2.2,-1.4,0.0,i,9.8,-0.7
COc1ccc(NC2CCCN(C(=O)c3csc(C(C)C)n3)C2)cc1OC (centres undefined),5.6,-0.2,-2.3,i,0.3,-1.9
Cc1cc(O)c(C2(O)C(=O)Nc3cc(Br)ccc32)cc1C (centres undefined),1.8,4.1,1.3,i,121.1*,-1.2
COCCCN1C(=O)C(CC(=O)NCc2ccco2)CC(C(=O)N(C(C)C)C(C)C)=C1C (centres undefined),.,.,.,i,.,.
